Compounds without any hit were thinned out: in the full panel of roughly 79,000, 15% have a hit. A number with no mark means an inactive call. Activity calls are given as the source filed them. Cut-off read from the data, not from the text of the source: active = growth inhibition above about 70%; inactive = the rest.

A short description of assay [1]: NCI Yeast Anticancer Drug Screen. Data for the mec2-1 strain (AID 157). Conditions: S. cerevisiae mec2-1 strain, active compounds read high. In outline:
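Mutant yeast (mec2-1) grown with compound; growth inhibition relative to vehicle control reported.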

A short description of assay [2]: NCI Yeast Anticancer Drug Screen. Data for the sgs1 mgt1 strain (AID 161).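 Note: 0% = growth of cultures given vehicle only.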 Conditions: S. cerevisiae sgs1 mgt1 strain, active compounds read high. In short, it runs like this:
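Percent growth inhibition was derived by comparing compound-exposed mutant yeast with vehicle-exposed cultures. The strain carries alterations in DNA damage repair.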

Assay [3] in a line: NCI Yeast Anticancer Drug Screen. Data for the cln2 rad14 strain (AID 165).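 Note: 0% = growth equal to vehicle treated cultures.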 The settings on record: S. cerevisiae cln2 rad14 strain, active compounds read high. In short, it runs like this:
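Readout is yeast growth inhibition versus vehicle-treated controls, using a strain with cln2 and rad14 alterations exposed to compound.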

Assay [4] in a line: NCI Yeast Anticancer Drug Screen. Data for the bub3 strain (AID 167). The settings on record: S. cerevisiae bub3 mutant strain, active compounds read high. In outline:
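Yeast carrying a defined mutation is treated with each compound, and growth is compared with that of vehicle-exposed cells to give inhibition.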

Assay [5] in a line: NCI Yeast Anticancer Drug Screen. Data for the mlh1 rad18 strain (AID 175). The settings on record: S. cerevisiae mlh1 rad18 strain growth inhibition, active compounds read high. In outline:
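Genetically defined yeast (DNA repair-deficient) exposed to compounds; growth inhibition determined relative to vehicle.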

Assay [6] in a line: NCI Yeast Anticancer Drug Screen. Data for the rad50 strain (AID 155).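 Note: 0% = growth of vehicle-only cultures of the same strain.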 Conditions: S. cerevisiae rad50 strain growth inhibition; at 50.0 µM; active compounds read high. In outline:
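Genetically altered yeast (DNA repair pathway); compound treatment; growth inhibition vs vehicle ctrl.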

Where [7] appears, read: at 5.0 µM (retest, dose inferred, filed as 0.5).
The mark [8] stands for this setting: at 50.0 µM (retest, dose inferred, filed as 5.0).

On to `CCN(CC)CCN1C(=O)NC(=O)C(CC)(c2ccccc2)C1=O` (stereo not given), for which the growth inhibition is 9.4% in assay [1] (at 50.0 µM); -6% in assay [2] (at 50.0 µM); 2.9% in assay [3] (at 50.0 µM); 8.05% in assay [4] (at 50.0 µM); 4.9% in assay [5] (at 50.0 µM).
As to `C[N+](C)(C)Cc1ccc2ccccc2c1Br`, the growth inhibition in assay [6] was 30.3%; in assay [2] (at 50.0 µM) it was 10.2%; in assay [3] (at 50.0 µM), 10.3%; in assay [4] (at 50.0 µM), 0.2%; in assay [5] (at 50.0 µM), 20.6%.
With `CCC[CH2][Sn]1([CH2]CCC)[O]CC(CN2CCOCC2)[O]1` (stereo not given), the growth inhibition in assay [1] (setting [7]) was 17%; in assay [1] (setting [8]), 35%; in assay [1] (at 50.0 µM), 91% (active); in assay [2] (setting [7]), 34%; in assay [2] (setting [8]), 41%; in assay [2] (at 50.0 µM), 91% (active). For the same molecule, the growth inhibition in assay [3] (setting [7]) is 26%; in assay [3] (setting [8]), 31%; in assay [3] (at 50.0 µM), 88.8% (active); in assay [4] (setting [7]), 22%; in assay [4] (setting [8]) it was 27%; in assay [4] (at 50.0 µM), 90.3% (active). In addition, the results for the growth inhibition in assay [5] (setting [7]), in assay [5] (setting [8]) and in assay [5] (at 50.0 µM) were 45%, 44% and 88.8% (active), respectively.
Consider `CC1(C)CC(O)CC(C)(C)N1O`, for which the growth inhibition in assay [6] is 21.8%; in assay [2] (at 50.0 µM) it was 37%; in assay [3] (at 50.0 µM), 22.2%; in assay [4] (at 50.0 µM) it was 20.2%; in assay [5] (at 50.0 µM) it was 16.4%.
As for `CCOP(=O)(OCC)Oc1cc(C)c(Cl)c(C)c1`, the growth inhibition in assay [6] was 10.2%; in assay [2] (at 50.0 µM), 4.15%; in assay [3] (at 50.0 µM), 18.4%; in assay [4] (at 50.0 µM) it was 16.9%; in assay [5] (at 50.0 µM) it was -8.35%.
As for `CC(=O)OCC12CC(O)C(C)=CC1OC1C(O)C(OC(C)=O)C2(C)C12CO2` (stereo not given), the growth inhibition is 12% in assay [1] (setting [7]); 36% in assay [1] (setting [8]); 91% (active) in assay [1] (at 50.0 µM); 13% in assay [2] (setting [7]); 36% in assay [2] (setting [8]); 90.3% (active) in assay [2] (at 50.0 µM). Moreover, the growth inhibition in assay [3] (setting [7]) was 16%; in assay [3] (setting [8]) it was 39%; in assay [3] (at 50.0 µM), 77.3% (active); in assay [4] (setting [7]) it was 8%; in assay [4] (setting [8]), 21%; in assay [4] (at 50.0 µM), 91.8% (active). Besides, the growth inhibition in assay [5] (setting [7]) was 8%; in assay [5] (setting [8]) it was 37%; in assay [5] (at 50.0 µM), 92.1% (active).
Turning to `CCOP(=O)(OCC)/C(C#N)=C/c1cn(C)cn1`, the growth inhibition in assay [6] is -3.35%; in assay [2] (at 50.0 µM) it was -5.95%; in assay [3] (at 50.0 µM), -16.1%; in assay [4] (at 50.0 µM) it was -4.65%; in assay [5] (at 50.0 µM) it was -21.8%.
`O=C([O-])CC(=O)[O-].[Cu+2].[OH3+].[OH3+]`: the growth inhibition in assay [6] is 24.9%; in assay [2] (at 50.0 µM) it was 12.2%; in assay [3] (at 50.0 µM), -19.6%; in assay [4] (at 50.0 µM), -9.35%; in assay [5] (at 50.0 µM), 6.1%.
In the case of `Cn1c(=O)c2ncnnc2n(C)c1=O`, the growth inhibition in assay [6] is 31.6%; in assay [2] (at 50.0 µM), 27.9%; in assay [3] (at 50.0 µM) it was 0.5%; in assay [4] (at 50.0 µM), 36.8%; in assay [5] (at 50.0 µM) it was 45.1%.
For the molecule `COc1cc(/C=C\[N+](=O)[O-])ccc1O`, the growth inhibition was 53% in assay [1] (setting [7]); 100% (active) in assay [1] (setting [8]); 99.6% (active) in assay [1] (at 50.0 µM); 34% in assay [2] (setting [7]); 99% (active) in assay [2] (setting [8]); 99.5% (active) in assay [2] (at 50.0 µM). The growth inhibition was 21% in assay [3] (setting [7]); 100% (active) in assay [3] (setting [8]); 99% (active) in assay [3] (at 50.0 µM); 77% (active) in assay [4] (setting [7]); 99% (active) in assay [4] (setting [8]); 99% (active) in assay [4] (at 50.0 µM). The growth inhibition in assay [5] (setting [7]) was 51%; in assay [5] (setting [8]) it was 99% (active); in assay [5] (at 50.0 µM) it was 99% (active).
In the case of `CCC[CH2][Sn]([CH2]C)([CH2]C)[CH2]C`, the growth inhibition in assay [6] was 40.4%; in assay [2] (at 50.0 µM), 35.7%; in assay [3] (at 50.0 µM), 15.8%; in assay [4] (at 50.0 µM), 20.9%; in assay [5] (at 50.0 µM), 31.3%.
Turning to `C=CC(C)(C)C12CC3C(=O)N/C(=C\c4cnc[nH]4)C(=O)N3C1Nc1ccccc12` (stereo not given), the growth inhibition in assay [1] (at 50.0 µM) is -11%; in assay [2] (at 50.0 µM), 8.15%; in assay [3] (at 50.0 µM), 1.45%; in assay [4] (at 50.0 µM), -6.3%; in assay [5] (at 50.0 µM), -14.8%.
Take `COc1cc([C@@H]2c3cc4c(cc3C[C@H]3COC(=O)[C@@H]32)OCO4)cc(OC)c1OC`: the growth inhibition in assay [1] (at 50.0 µM) is -3.05%; in assay [2] (at 50.0 µM), 10.2%; in assay [3] (at 50.0 µM), 27.6%; in assay [4] (at 50.0 µM) it was 24.4%; in assay [5] (at 50.0 µM), 13.6%.
`O=C(Nc1ccccc1Cl)Oc1c(Cl)cc(S(=O)(=O)F)cc1Cl`: the growth inhibition in assay [6] is 20.4%; in assay [2] (at 50.0 µM) it was 34.1%; in assay [3] (at 50.0 µM) it was 32.6%; in assay [4] (at 50.0 µM), -2.05%; in assay [5] (at 50.0 µM), 44.2%.
Turning to `COc1ccc(C=O)cc1`, the growth inhibition is -10.2% in assay [1] (at 50.0 µM); -7.5% in assay [2] (at 50.0 µM); -21.2% in assay [3] (at 50.0 µM); 0.8% in assay [4] (at 50.0 µM); 21.5% in assay [5] (at 50.0 µM).
In the case of `CC(C)CC(NC(=O)C(Cc1ccccc1)NC(=O)CNC(=O)CNC(=O)C(N)Cc1ccc(O)cc1)C(=O)O` (stereo not given), the growth inhibition was 2.85% in assay [1] (at 50.0 µM); -8.25% in assay [2] (at 50.0 µM); -7.5% in assay [3] (at 50.0 µM); -0.75% in assay [4] (at 50.0 µM); -11.2% in assay [5] (at 50.0 µM).
Turning to `CCCCSP(SCCCC)N1CCCCC1`, the growth inhibition was 89.4% (active) in assay [1] (at 50.0 µM); 91.3% (active) in assay [2] (at 50.0 µM); 31.1% in assay [3] (at 50.0 µM); 79.8% (active) in assay [4] (at 50.0 µM); 88% (active) in assay [5] (at 50.0 µM).
`O=c1[nH]c(O)c(N=Nc2ccc([N+](=O)[O-])cc2[N+](=O)[O-])c(=O)[nH]1`: the growth inhibition in assay [1] (at 50.0 µM) is 15.4%; in assay [2] (at 50.0 µM), 22.2%; in assay [3] (at 50.0 µM), 14.7%; in assay [4] (at 50.0 µM), -11.7%; in assay [5] (at 50.0 µM), 7.35%.
Take `CCOC(=O)C(=O)C1CCNC1=O` (stereo not given): the growth inhibition in assay [6] was 9.2%; in assay [2] (at 50.0 µM) it was -4.45%; in assay [3] (at 50.0 µM), -0.25%; in assay [4] (at 50.0 µM) it was -3.65%; in assay [5] (at 50.0 µM) it was 24.5%.
In the case of `O=NNc1nc2ccccc2[nH]1`, the growth inhibition in assay [1] (at 50.0 µM) was -0.65%; in assay [2] (at 50.0 µM), 2.05%; in assay [3] (at 50.0 µM), -24.6%; in assay [4] (at 50.0 µM), -6.95%; in assay [5] (at 50.0 µM), 8.85%.
Turning to `CC1=CC(C)=Nc2ccc(C)cc2N1`, the growth inhibition in assay [6] was -2.65%; in assay [2] (at 50.0 µM), -5.95%; in assay [3] (at 50.0 µM) it was -2.65%; in assay [4] (at 50.0 µM), -6%; in assay [5] (at 50.0 µM), 22.2%.
Consider `CCN(CC)C(=S)[S-].CCN(CC)C(=S)[S-].O=C(O)CC([S-])C(=O)O.[Fe+3]` (stereo not given), for which the growth inhibition in assay [1] (setting [7]) is 9%; in assay [1] (setting [8]) it was 99% (active); in assay [1] (at 50.0 µM), 55.8%; in assay [2] (setting [7]), 35%; in assay [2] (setting [8]), 99% (active); in assay [2] (at 50.0 µM), 76.8% (active). For the same molecule, the growth inhibition in assay [3] (setting [7]) is 30%; in assay [3] (setting [8]) it was 98% (active); in assay [3] (at 50.0 µM), 43.8%; in assay [4] (setting [7]), -1%; in assay [4] (setting [8]) it was 98% (active); in assay [4] (at 50.0 µM) it was 45.7%. Besides, the growth inhibition in assay [5] (setting [7]) is 38%; in assay [5] (setting [8]), 98% (active); in assay [5] (at 50.0 µM), 87.2% (active).
Consider `COc1ccc(CC#N)cc1`, for which the growth inhibition is -5.25% in assay [1] (at 50.0 µM); 19.4% in assay [2] (at 50.0 µM); -35% in assay [3] (at 50.0 µM); 1.4% in assay [4] (at 50.0 µM); 15.2% in assay [5] (at 50.0 µM).
As for `CCC1(CC)COP(=S)(S)OC1`, the growth inhibition is 10.8% in assay [6]; -16.9% in assay [2] (at 50.0 µM); 10.1% in assay [3] (at 50.0 µM); -3.5% in assay [4] (at 50.0 µM); -3.2% in assay [5] (at 50.0 µM).

Source of the values: PubChem BioAssay (NCI).
